The text below walks through data of PubChem BioAssay (EPA / NIEHS).

Active and inactive are the calls of the source. The calls were made as follows: active = hit-call score of the fitted dose curve at least 0.9, where 1 is the maximum; inactive = score below 0.9.

Read-out in the assay: CYP2C9 (gene 1559)
Kind of assay: LTEA_HepaRG_CYP2C9: Life Technologies and Expression Analysis (LTEA) Assay for CYP2C9 using HepaRG (AID 2283484). The conditions noted are these: mRNA level, 48 h; actives raise or lower the signal. The method, then: LTEA_HepaRG is a cell based, multiplexed-readout assay that uses HepaRG, a human liver cell line, with measurements taken at 48 hours after chemical dosing on a 96-well plate.LTEA_HepaRG_CYP2C9 is one of 102 assay component(s) measured in the LTEA HepaRG cell culture assay. It is a marker of NR mediated metabolism.Data from the assay component LTEA_HepaRG_CYP2C9 was analyzed into 1 endpoint. This assay endpoint, LTEA_HepaRG_CYP2C9, was analyzed with bidirectional fitting relative to DMSO as the negative control and baseline of activity. Using a type of inducible reporter, measures of mRNA induction for gain or loss-of-signal activity can be used to understand regulation of transcription factor activity. To generalize the intended target to other relatable targets, this assay endpoint is annotated to the cyp intended target family, where the subfamily is xenobiotic metabolism.
A total of 1060 chemcials from the ToxCast library were tested in eight-point concentration-response experiments. Cell culture and cytotoxicity assays were conducted at Thermo Fisher Scientific's Custom Services facility (Madison, WI). A single lot of human HepaRG cells (Thermo Fisher Scientific, Frederick, MD) was used for the cell culture experiments. 96-well format collagen type I coated plates of human HepaRG cells were prepared using established methods. Briefly, cryopreserved HepaRG cells were thawed, plated at a density of approximately 100,000 cells/well in HepaRG Thaw, Plate, and General Purpose media (HPRG770, Thermo Fisher Scientific), and incubated for 48 hours. 0.5% DMSO was selected as vehicle control to balance the requisite need of DMSO in HepaRG cultures to maintain differentiation (for example, baseline metabolism, proportions of hepatocytes vs. cholangiocytes), while enabling further hepatic receptor pathway activation (for example, PXR and CAR) in response to chemical exposure. 48 hours after plating, the culture medium was replaced with HepaRG Serum-Free Incudtion Media. Cells were exposed to each test chemical in duplicate and maintained in CO2 incubators for another 48 hours. Chemical plates were thawed to room temperature and 200x concentrations of treatment groups were prepared. 8-point conentration-reponse curves were made with the highest exposure at 100 uM, followed by half-log dilutions, all in 0.5% DMSO. Each test plate contained variouse controls, induction positive controls (1mM phenobarbital), cytotoxicity positive controls ([…] aflatoxin B1), vehicle controls (0.5% DMSO), and total lysis controls (0.5% DMSO). Cell morphology images were taken using an Essen IncuCyte FLR automated microscope, with six 96-well plates imaged in about 24 minutes. Images were captured and exported and JPEG files. Spent culture media was transfered to black-well plates for the LDH assay, and remaining media was sorted at -80 C for later use. Cells were treated with RLT buffer and frozen until shipped for gene expression analysis. Total RNA was isolated from the cell suspension in 75 uL of Buffer RLT (Qiagen, Germantown, MD 20874) by Quintiles/Expression Analysis (Durham, NC) using a custom isolation procedure. Total RNA from each plate well was transferred to a preamplification plate. Fluidigm's 96.96 Dynamic ArrayTM (Fluidigm, Amsterdam, the Netherlands) technology was used for gene expression analyses by quantitative reverse transcription polymerase chain reaction (qRT-PCR, performed by Quintiles/Expression Analysis, Durham, NC)89. Standard TaqManTM Assays (Applied Biosystems/ThermoFisher Scientific, Foster City, CA) were used to assess the expression of 93 genes selected based on their selectivity and sensitivity to important hepatic receptors known to be modulated by environmental chemicals; importance in human hepatocyte functionality; and hepatotoxicity. […]
The AC50 is the concentration at which the activity in the assay is half-maximal. In the case of `Cc1nc(-c2ccccn2)ncc1C(=O)Nn1cc(C)c2cc(F)ccc21`, the AC50 was 75.6 µM (active).
Take `CCc1ccc(O)c(C(C)(C)C)c1`: the compound was called inactive.
Consider `NC(=O)NN=Cc1ccc([N+](=O)[O-])o1`, for which the outcome was inactive.
On the same count and under the same terms, the value for `NC(=O)N1c2ccccc2C=Cc2ccccc21` was “inactive”; that for `O=C(NO)C1(NS(=O)(=O)c2ccc(Oc3ccc(F)cc3)cc2)CCOCC1` was “inactive”.
Regarding `CCCCCCCCCCCCCCO`, the result was inactive.
Still for that read-out and setting: the value for `CCCCCCOC(=O)CC(CC(=O)OCCCCCC)(OC(=O)CCC)C(=O)OCCCCCC` was “inactive”.
For the compound `CCCOc1ccc(S(=O)(=O)N2CCN(CC)CC2)cc1-c1nc2c(CC)n(Cc3ccccn3)nc2c(=O)[nH]1`, the call was inactive.
Regarding `CC(C)C(=O)Nc1ccc([N+](=O)[O-])c(C(F)(F)F)c1`, the half-maximal activity concentration (AC50) is 66 µM (active).
For `c1ccc2cc3ccccc3cc2c1`, the call was inactive.
The same measure, in the same setting: the value for `CCCCCCCCN(C)C` was “inactive”.
Regarding `C[C@]12C=CC(=O)C=C1CC[C@H]1[C@@H]3C[C@@H](O)[C@](O)(C(=O)CO)[C@@]3(C)C[C@H](O)[C@@]12F`, the call was inactive.
On to `CCn1nc(C)c2c1C(=O)NCC(c1ccc(O)cc1)=N2`, for which the compound was called inactive.
The same measure, in the same setting: the value for `CC(C)CC(C)O` (stereo not given) was “inactive”; that for `OCC(CO)(CO)CO` was “inactive”.
For `COc1cc2c(c(OC)c1OC)-c1ccc(OC)c(=O)cc1[C@@H](NC(C)=O)CC2`, the AC50 is 0.0777 µM (active).
In the case of `CCCCCCCC/C=C\CCCCCCCC(=O)OC[C@@H](O)[C@H]1OC[C@H](O)[C@H]1O`, the call was inactive.
As to `OCCOCCOCCO`, the compound was called inactive.
For `OCCNCCO`, the AC50 is 50 µM (active).
On to `CC(C)c1nnc2ccc(-c3ocnc3-c3cc(F)ccc3F)cn12`, for which the concentration at half-maximal activity (AC50) is 71.7 µM (active).
For `NC(N)=O`, the call was inactive.
In the case of `CC[C@H](C)C(=O)O[C@H]1C[C@H](O)C=C2C=C[C@H](C)[C@H](CC[C@@H](O)C[C@@H](O)CC(=O)O)[C@H]21`, the call was inactive.
For the compound `Cc1nccn1-c1ccc(Sc2cccc(C3(C(N)=O)CCOCC3)c2)cc1`, the AC50 was 12.2 µM (active).
Still for that read-out and setting: the value for `c1ccc(C(O[C@@H]2CCCN(CCc3ccc4c(c3)OCO4)C2)c2ccccc2)cc1` was 85.2 µM (active).
On to `CNC(C)=O`, for which the call was inactive.
On the same count and under the same terms, the value for `C=CN1CCCC1=O` was “inactive”.
The same measure, in the same setting: the value for `O=S1(=O)CCCO1` was “inactive”; that for `CCN(CC)C(=S)SSC(=S)N(CC)CC` was “inactive”.
Consider `C=CCc1cc(S(=O)(=O)c2ccc(O)c(CC=C)c2)ccc1O`, for which the AC50 was 93 µM (active).
Regarding `O=C1CN(N=Cc2ccc([N+](=O)[O-])o2)C(=O)N1`, the call was inactive.
The same measure, in the same setting: the value for `OC[C@H]1O[C@@H]2O[C@H]3[C@H](O)[C@@H](O)[C@@H](O[C@H]4[C@H](O)[C@@H](O)[C@@H](O[C@H]5[C@H](O)[C@@H](O)[C@@H](O[C@H]6[C@H](O)[C@@H](O)[C@@H](O[C@H]7[C@H](O)[C@@H](O)[C@@H](O[C@H]1[C@H](O)[C@H]2O)O[C@@H]7CO)O[C@@H]6CO)O[C@@H]5CO)O[C@@H]4CO)O[C@@H]3CO` was “inactive”.
Regarding `O=C(O)c1cccc(C[C@@H]2COc3ccc(OCc4nc5cc(F)ccc5s4)cc3[C@@H]2O)c1`, the AC50 is 81.6 µM (active).
Consider `O=C(O)c1cccc(C(=O)O)c1`, for which the compound was classed as inactive.
For `c1ccc2c(c1)-c1cccc3c1c-2cc1ccccc13`, the AC50 is 18.1 µM (active).
Turning to `CCCCOC(=O)c1ccccc1`, the call was inactive.
As for `NNC(=O)c1ccncc1`, the compound was called inactive.
Consider `CCCCN1C(=O)[C@@H]([C@H](O)C2CCCCC2)NC(=O)C12CCN(Cc1ccc(Oc3ccc(C(=O)O)cc3)cc1)CC2`, for which the AC50 was 1.7 µM (active).
Consider `CC(=O)c1ccccc1`, for which the compound was called inactive.
Same read-out and setting: the value for `Cc1ncc([C@@H](CCCCCCc2ccc3c(n2)NCCC3)CC(=O)O)cn1` was “inactive”; that for `CCCCCCCCCCCCCCCCOS(=O)(=O)O` was “inactive”.
